Assay [1] can be described thus: growth inhibition, single agent and combos, cell-based, chromothripsis tumors, cisplatin or BGB combos (AID 1671450).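 Further: cells exposed to compound for four days; 0% = vehicle DMSO and 100% = cell killing by high DMSO.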 The conditions noted are these: HDN33 neuroblastoma cells, stronger effect = higher value.
Assay [2] is described as follows: growth inhibition, single agents and combos, LFS_MB_1R, cell-based, cisplatin or BGB combos, synergistic combos for chromothripsis tumors (AID 1671452).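 Further: cells exposed for 96 hours before readout.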 The conditions noted are these: LFS_MB_1R medulloblastoma cells, stronger effect = higher value.
The nature of assay [3]: growth inhibition, single agents and combos, HTB85, cell-based, BGB or cisplatin IC20 combos, synergistic combos for chromothripsis tumors (AID 1671453).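 Further: cells exposed for 96 hours before readout; 0% = vehicle DMSO and 100% = high DMSO killing control.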 As to conditions: HTB85 osteosarcoma cells, drug combinations, stronger effect = higher value.
Assay [4] can be described thus: growth inhibition, single agents and combos, CRL2098, cell-based, BGB or cisplatin IC20 combos, synergistic combos for chromothripsis tumors (AID 1671454).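 Further: cells exposed for 96 h before readout; 0% = vehicle DMSO and 100% = killing by high DMSO.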 The conditions noted are these: CRL2098 osteosarcoma cells, drug combinations, stronger effect = higher value.
Assay [5] can be described thus: growth inhibition, single agents and combos, HD-MB03, cell-based, BGB or cisplatin IC20 combos, synergistic combos for chromothripsis tumors (AID 1671455; in the data active means inhibition above about 83%;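 further: 0% = vehicle DMSO and 100% = high DMSO as cytotoxic control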). As to conditions: HD-MB03 medulloblastoma cells, stronger effect = higher value.
Assay [6] in a line: growth inhibition, single agents and combos, UWB1.289, cell-based, BGB or cisplatin combos, synergistic combos for chromothripsis tumors (AID 1671456).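 Further: cells exposed to compound for four days; 0% = vehicle DMSO and 100% = killing by high DMSO.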 The conditions noted are these: UWB1.289 ovarian carcinoma cells, stronger effect = higher value.
Assay [7] in a line: growth inhibition, single agents and combos, LFS_MB_2R, cell-based, cisplatin combos, synergistic combos for chromothripsis tumors (AID 1671457).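 Further: cells exposed to compound for four days before readout.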 As to conditions: LFS_MB_2R medulloblastoma cells, stronger effect = higher value.
Assay [8] in a line: growth inhibition, MDA-MB-436, cell-based, BGB or cisplatin combos, synergistic combos for chromothripsis tumors (AID 1671458; call rule not given here;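 further: cells exposed for 96 hours; 0% = vehicle DMSO and 100% = killing by high DMSO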). As to conditions: MDA-MB-436 breast carcinoma growth inhibition, drug combinations, stronger effect = higher value.
Assay [9] is described as follows: UWB1.289_BRCA1 ovarian cancer growth, cell-based, BGB or cisplatin combinations (AID 1671459). As to conditions: UWB1.289 BRCA1 ovarian carcinoma, drug combinations, stronger effect = higher value.
Assay [10] is described as follows: drug combination toxicity in non-malignant astrocytes – cell-based, BGB or cisplatin IC20 combos, cytotoxicity control for chromothriptic childhood tumor combination screen (AID 1671460).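 Further: cells exposed to compounds for 96 hours before viability readout; 0% = vehicle and 100% = killing control.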 As to conditions: Human astrocytes, viability inhibition, drug combinations, at 0.5 µM, stronger effect = higher value.
Assay [11] is described as follows: BT084 cell growth, single and combined drugs, ICGC_MB145, cisplatin and BGB IC40 combos (AID 1671461).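 Further: cells exposed to drugs for 96 hours; 0% = vehicle DMSO and 100% = high DMSO full killing control.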 As to conditions: BT084 medulloblastoma cells, drug combinations, stronger effect = higher value.
The nature of assay [12]: RCMB18 cell growth, single agent and combined, cisplatin and BGB IC40 combos (AID 1671462).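 Further: cells exposed to compound for four days.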 The conditions noted are these: RCMB18 medulloblastoma cells, stronger effect = higher value.
Assay [13] is described as follows: CRL1545 cell growth, single agent and combined, cisplatin and BGB IC20 combos (AID 1671464).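 Further: cells exposed to compound for 96 hours before readout; 0% = vehicle DMSO and 100% = high DMSO killing control.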 The conditions noted are these: CRL1545 osteosarcoma cells, stronger effect = higher value.
Assay [14] in a line: chitosan synthesis blockers in C. neoformans – flow cytometry, Cibacron Brilliant Red staining (AID 1347148; call rule not given here;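 further: compound exposure lasted three days at 37 degrees C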). The conditions noted are these: Cryptococcus neoformans chitosan, stronger effect = lower value; at 99.1 µM unless noted.
The mark [15] stands for this setting: measured here: with BGB IC20 combination, at 0.5 µM.
Where [16] appears, read: measured here: with cisplatin IC20 combination, at 0.5 µM.
Where [17] appears, read: measured here: combination with cisplatin, at 0.5 µM.
[18] abbreviates: measured here: combination with cisplatin, at 5 µM.

Where “and” joins values, the source holds several entries; their conditions need not be identical. Equal values may be shown once. Calls of active or inactive are those of the source. Unless noted, no stated cut-off is given here; in the data, active means inhibition above about 80%; inactive means the rest.

What is called inhibition is the drop in the measured response relative to a control, in per cent. With `Cn1c(=O)c2[nH]cnc2n(C)c1=O`, the inhibition was -6.91% and -17% and -18.3% in assay [1] (BGB combo, at 5 µM); 1.38% (inactive) and 2.18% (inactive) and -18.5% (inactive) in assay [1] (at 0.5 µM); 14.2% and 15.4% and -46.9% in [1] (cisplatin combo, at 5 µM); 4.11% and 8.06% and -21.1% in assay [1] (setting [15]); 9.64% and 13.8% and 3.17% in assay [1] (setting [16]); -10.4% and -21.4% and -26.1% in assay [1] (single agent, at 5 µM). Besides, the inhibition in [2] (at 0.5 µM) is -21.9% (inactive) and -0.42% (inactive) and -31.4% (inactive); in assay [2] (measured here: combination with BGB IC40, at 0.05 µM), -26.4% and 1.86% and -7.92%; in [2] (setting [17]), -14.9% and -0.619% and -31.4%; in [2] (setting [18]), 8.09% and -20.9% and -28.9%; in assay [3] (at 0.5 µM), 4.06% (inactive) and -19.4% (inactive) and 3.27% (inactive); in assay [3] (measured here: with BGB IC20, at 0.5 µM), -3.78% and -35% and -47%. Also, the inhibition in [3] (measured here: with BGB IC20, at 5 µM) was -9.64% and -9.51% and -34.2%; in assay [3] (measured here: with cisplatin IC20, at 0.5 µM) it was -5.37% and -29.8% and 44.7%; in [3] (measured here: with cisplatin IC20, at 5 µM) it was -42.2% and 14.2% and 0.95%; in assay [3] (single agent, at 5 µM), 4.95% and 14.1% and 12.1%; in [4] (at 0.5 µM), -26.5% (inactive) and -30.1% (inactive) and -56.1% (inactive); in assay [4] (measured here: combination with BGB at IC20, at 0.5 µM) it was -30.2% and -27.7% and -48.2%. In addition, the inhibition in [4] (measured here: combination with cisplatin at IC20, at 0.5 µM) was -14.9% and -28.7% and -88%; in assay [5] (at 0.5 µM), -13.1% (inactive) and -5.07% (inactive) and -0.46% (inactive); in assay [5] (measured here: combo with BGB at IC20, at 0.5 µM), -12% and -8.62% and 8.13%; in [5] (measured here: combo with cisplatin at IC20, at 0.5 µM), -20.1% and -3.43% and -7.86%; in [6] (at 0.5 µM), 4.45% (inactive) and -2.98% (inactive) and 2.06% (inactive); in [6] (measured here: inhibition with BGB combination, at 0.05 µM), -14.7% and -27.6% and -12%. Besides, the inhibition in assay [6] (measured here: inhibition with cisplatin combination, at 0.05 µM) is -7.61% and -9.15% and -16.4%; in [7] (at 0.5 µM) it was -18.7% (inactive) and -17.5% (inactive) and -20.5% (inactive); in assay [7] (setting [17]) it was -25.2% and -14.1% and -19.4%; in assay [7] (setting [18]) it was -67.2% and -2.43% and -20.9%; in assay [8] (at 0.5 µM), -17.5% (inactive) and -19.5% (inactive) and -13.6% (inactive); in assay [8] (measured here: BGB combination, at 0.5 µM) it was -12% and -14.3% and -17.1%. In addition, the inhibition in assay [8] (measured here: BGB combination, at 5 µM) was -13.2% and -18.8% and -9.87%; in [8] (measured here: cisplatin combination, at 0.5 µM) it was -40.2% and -33.9% and -18.2%; in assay [8] (measured here: cisplatin combination, at 5 µM), -36.3% and -17.6% and -0.817%; in [9] (BGB combination, concentration series, at 5 µM), -19.8% and 16.6% and -0.184%; in [9] (at 0.5 µM), -1.02% (inactive) and -1.86% (inactive) and -8.23% (inactive); in [9] (cisplatin combination, concentration series, at 5 µM), 10.1% and 4.75% and 18.9%. Also, the inhibition was 0.61% (inactive) and -3.23% (inactive) and 6.04% (inactive) in [10]; -5.91% and -4.46% and 10.7% in [10] (measured here: combo with BGB IC20); -10.6% and -12% and 4.82% in [10] (measured here: combo with cisplatin IC20); -52.1% (inactive) and -29.3% (inactive) and -9.65% (inactive) in assay [11] (at 0.5 µM); -24.1% and -32.5% and -4.44% in assay [11] (cisplatin combination, at 0.5 µM); -14.9% and -47.9% and -47.4% in assay [11] (cisplatin combination, at 5 µM). In addition, the inhibition in assay [11] (measured here: BGB IC40 combination 0.05 uM, at 0.05 µM) is -3.16% and -19.9% and 10.3%; in assay [11] (single agent, at 5 µM) it was -10.6% and -25.6% and -15.2%; in assay [12] (at 0.5 µM) it was -12.3% (inactive) and -7.91% (inactive) and -23.8% (inactive); in assay [12] (cisplatin combo, at 5 µM), -18.4% and 16.4% and 3.76%; in [12] (measured here: BGB IC40 combination, at 0.05 µM) it was -15.1% and -0.46% and -14.9%; in [12] (setting [17]) it was 5.37% and -0.222% and -34.5%. Further, the inhibition was -20% and -29.1% and -26.4% in assay [12] (single agent, at 5 µM); 2.86% (inactive) and -13.9% (inactive) and -23% (inactive) in [13] (at 0.5 µM); 6.54% and -1.14% and 25.3% in assay [13] (setting [15]); -1.22% and -20.4% and -47.1% in assay [13] (setting [16]); 6.84% and 45.8% and 6.98% in assay [13] (single agent, at 0.05 µM); 18.7% and 15.6% and -12.3% in assay [13] (single agent, at 5 µM).
Turning to `CN1CCN(CCCN2c3ccccc3Sc3ccc(C(F)(F)F)cc32)CC1`, the fold fluorescence in assay [14] was 10.1 [at 122.7 µM] (inactive).
Take `OCCN(CCO)c1nc(N2CCCCC2)c2nc(N(CCO)CCO)nc(N3CCCCC3)c2n1`: the fold fluorescence in [14] is 2.89 (active).
As to `CC[C@]1(O)C[C@@H]2CN(CCc3c([nH]c4ccccc34)[C@@](C(=O)OC)(c3cc4c(cc3OC)N(C)[C@H]3[C@@](O)(C(=O)OC)[C@H](OC(C)=O)[C@]5(CC)C=CCN6CC[C@]43[C@@H]65)C2)C1`, the fold fluorescence in assay [14] is 15.3 [at 55 µM] (inactive).

The record behind these values is PubChem BioAssay.
